Structures can show the parent of a compound that is named as a salt.

The record followed here is the supplement of paper PMC7411054.

The test system of one assay is HepG2-CANX-COX4. Kind of assay: lowest phenotypically active concentration; higher = less potent. The settings on record: treatment time: 24 h. Summed up: (§1)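 Each of fifteen gene-edited A549, HepG2 and WPMY1 reporter lines, marked with BFP for segmentation and GFP and RFP/FusionRed, was treated in four wells at 0.3, 1, 3 or 9 µM for 24 h prior to live imaging. Normalisation of per-well live-cell features used solvent control wells. Deviation needed ≥3 of 4 wells beyond the 95th percentile of control Euclidean distances, and reproducibility needed a median replicate Pearson correlation above the 95th percentile of non-replicates. Both were required for phenotypic activity.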
Regarding `CC1CNCCN1S(=O)(=O)c1cccc2cnccc12` (stereo not drawn) [H-7 dihydrochloride], the “lowest phenotypically active concentration” value came out at 9 µM.

With `COc1cc(OC)c2c(=O)[nH]c(-c3cc(C)c(OCCO)c(C)c3)nc2c1` [apabetalone], the “lowest phenotypically active concentration” value is 9 µM.

Regarding `N#Cc1ccc2ncnc(NCCc3ccccc3)c2c1` [Senexin A], the “lowest phenotypically active concentration” value was 9 µM.

With `CCC(=O)N1CCOc2c(cc(-c3ccc(OC)c(OC)c3)cc2OC[C@H]2CCCN(C)C2)C1`, the “lowest phenotypically active concentration” value was 9 µM.

Take `CCc1nc(-c2cccc(C)c2)c(-c2ccnc(NC(=O)c3ccccc3)c2)s1`: the “lowest phenotypically active concentration” value was 1 µM.

With `Cc1ccc(NC(=O)c2cccc(C(C)(C)C#N)c2)cc1Nc1ccc2ncn(C)c(=O)c2c1`, the “lowest phenotypically active concentration” value is ≤ 0.3 µM.

For `COc1cc2c(cc1OC)-c1c/c(=N/c3c(C)cc(C)cc3C)n(C)c(=O)n1CC2` [Trequinsin hydrochloride], the “lowest phenotypically active concentration” value came to 9 µM.

In the case of `O=C(Nc1ccncc1)c1cc([N+](=O)[O-])ccc1Cl`, the “lowest phenotypically active concentration” value worked out at 3 µM.

On to `CNC(=O)c1cc(Oc2ccc(NC(=O)Nc3ccc(Cl)c(C(F)(F)F)c3)c(F)c2)ccn1` [regorafenib], for which the “lowest phenotypically active concentration” value was 3 µM.

Regarding `CCC(C)(C)C(=O)O[C@H]1C[C@@H](C)C=C2C=C[C@H](C)[C@H](CC[C@@H]3C[C@@H](O)CC(=O)O3)[C@H]21` [Simvastatin], the “lowest phenotypically active concentration” value was 1 µM.

Take `COc1ccc(CCc2nc3cc(-c4c(C)noc4C)ccc3n2C[C@H](C)N2CCOCC2)cc1Cl`: the “lowest phenotypically active concentration” value is 9 µM.

As to `O=S(=O)(c1cccc2cnccc12)N1CCNCC1`, the “lowest phenotypically active concentration” value came out at 3 µM.

On to `CC(C)c1c(C(=O)Nc2ccccc2)c(-c2ccccc2)c(-c2ccc(F)cc2)n1CC[C@@H](O)C[C@@H](O)CC(=O)O` [atorvastatin], for which the “lowest phenotypically active concentration” value was 9 µM.

A further assay deals with HepG2-GM130-SQSTM1. The assay is described as above. The settings on record: treatment time: 24 h. The method in brief:
as §1
As to `CC1CNCCN1S(=O)(=O)c1cccc2cnccc12` (stereo not drawn) [H-7 dihydrochloride], the “lowest phenotypically active concentration” value amounted to 9 µM.

Regarding `COc1cc(OC)c2c(=O)[nH]c(-c3cc(C)c(OCCO)c(C)c3)nc2c1` [apabetalone], the “lowest phenotypically active concentration” value came to 9 µM.

For the compound `CCc1nc(-c2cccc(C)c2)c(-c2ccnc(NC(=O)c3ccccc3)c2)s1`, the “lowest phenotypically active concentration” value is 1 µM.

As to `Cc1ccc(NC(=O)c2cccc(C(C)(C)C#N)c2)cc1Nc1ccc2ncn(C)c(=O)c2c1`, the “lowest phenotypically active concentration” value was ≤ 0.3 µM.

Take `O=C(Nc1ccncc1)c1cc([N+](=O)[O-])ccc1Cl`: the “lowest phenotypically active concentration” value came out at 9 µM.

On to `O=C(/C=C/c1ccc2ccccc2n1)c1ccncc1`, for which the “lowest phenotypically active concentration” value was 9 µM.

As for `CNC(=O)c1cc(Oc2ccc(NC(=O)Nc3ccc(Cl)c(C(F)(F)F)c3)c(F)c2)ccn1` [regorafenib], the “lowest phenotypically active concentration” value was ≤ 0.3 µM.

`CCC(C)(C)C(=O)O[C@H]1C[C@@H](C)C=C2C=C[C@H](C)[C@H](CC[C@@H]3C[C@@H](O)CC(=O)O3)[C@H]21` [Simvastatin]: the “lowest phenotypically active concentration” value came to 1 µM.

As to `Cc1ccc(S(=O)(=O)c2ccc([N+](=O)[O-])o2)cc1`, the “lowest phenotypically active concentration” value was determined as 9 µM.

On to `CC(C)c1nc(CN(C)C(=O)N[C@H](C(=O)N[C@@H](Cc2ccccc2)C[C@H](O)[C@H](Cc2ccccc2)NC(=O)OCc2cncs2)C(C)C)cs1` [ritonavir], for which the “lowest phenotypically active concentration” value stood at 9 µM.

As to `CC[C@H](CO)Nc1nc(Nc2cccc(-c3ccccn3)c2)c2ncn(C(C)C)c2n1` [(R)-DRF053 dihydrochloride], the “lowest phenotypically active concentration” value worked out at 9 µM.

In the case of `COc1ccc(CCc2nc3cc(-c4c(C)noc4C)ccc3n2C[C@H](C)N2CCOCC2)cc1Cl`, the “lowest phenotypically active concentration” value was 9 µM.

For `O=S(=O)(c1cccc2cnccc12)N1CCNCC1`, the “lowest phenotypically active concentration” value was 3 µM.

As to `CC(C)c1c(C(=O)Nc2ccccc2)c(-c2ccccc2)c(-c2ccc(F)cc2)n1CC[C@@H](O)C[C@@H](O)CC(=O)O` [atorvastatin], the “lowest phenotypically active concentration” value was 3 µM.

A further assay deals with HepG2-TP53BP1-CLTA. The assay is described as above. The settings on record: treatment time: 24 h. Summed up: as §1
As to `CCc1nc(-c2cccc(C)c2)c(-c2ccnc(NC(=O)c3ccccc3)c2)s1`, the “lowest phenotypically active concentration” value was found to be 3 µM.

In the case of `Cc1ccc(NC(=O)c2cccc(C(C)(C)C#N)c2)cc1Nc1ccc2ncn(C)c(=O)c2c1`, the “lowest phenotypically active concentration” value is ≤ 0.3 µM.

Consider `O=C(Nc1ccncc1)c1cc([N+](=O)[O-])ccc1Cl`, for which the “lowest phenotypically active concentration” value is 9 µM.

Turning to `CNC(=O)c1cc(Oc2ccc(NC(=O)Nc3ccc(Cl)c(C(F)(F)F)c3)c(F)c2)ccn1` [regorafenib], the “lowest phenotypically active concentration” value is ≤ 0.3 µM.

Regarding `CCC(C)(C)C(=O)O[C@H]1C[C@@H](C)C=C2C=C[C@H](C)[C@H](CC[C@@H]3C[C@@H](O)CC(=O)O3)[C@H]21` [Simvastatin], the “lowest phenotypically active concentration” value was determined as 3 µM.

Regarding `Nc1cc(N)c(N)cc1N` [FAK Inhibitor 14], the “lowest phenotypically active concentration” value worked out at 9 µM.

For `Fc1ccccc1Nc1nc2nonc2nc1Nc1ccccc1F`, the “lowest phenotypically active concentration” value was 9 µM.

Consider `CC[C@H](CO)Nc1nc(Nc2cccc(-c3ccccn3)c2)c2ncn(C(C)C)c2n1` [(R)-DRF053 dihydrochloride], for which the “lowest phenotypically active concentration” value came out at 9 µM.

`COc1ccc(CCc2nc3cc(-c4c(C)noc4C)ccc3n2C[C@H](C)N2CCOCC2)cc1Cl`: the “lowest phenotypically active concentration” value stood at 9 µM.

As to `CCOC(=O)c1c2c3c(cccc3[nH]c1=O)C(=O)c1ccccc1-2`, the “lowest phenotypically active concentration” value was ≤ 0.3 µM.

Consider `CC(C)(C)n1nc(-c2ccc(Cl)cc2)c2c(N)ncnc21`, for which the “lowest phenotypically active concentration” value was found to be 3 µM.

As to `O=S(=O)(c1cccc2cnccc12)N1CCNCC1`, the “lowest phenotypically active concentration” value is 9 µM.

`CC(C)c1c(C(=O)Nc2ccccc2)c(-c2ccccc2)c(-c2ccc(F)cc2)n1CC[C@@H](O)C[C@@H](O)CC(=O)O` [atorvastatin]: the “lowest phenotypically active concentration” value was found to be 9 µM.

The next assay deals with HepG2-TUBA1B-RELA. Described as above. The settings on record: treatment time: 24 h. Summed up: as §1
As for `CC1CNCCN1S(=O)(=O)c1cccc2cnccc12` (stereo not drawn) [H-7 dihydrochloride], the “lowest phenotypically active concentration” value turned out to be 9 µM.

Regarding `CC(C)(C)c1ccc(C(O)CCCN2CCC(C(O)(c3ccccc3)c3ccccc3)CC2)cc1` (stereo not drawn) [terfenadine], the “lowest phenotypically active concentration” value worked out at 1 µM.

On to `CCC(=O)N1CCOc2c(cc(-c3ccc(OC)c(OC)c3)cc2OC[C@H]2CCCN(C)C2)C1`, for which the “lowest phenotypically active concentration” value turned out to be 9 µM.

Consider `CCc1nc(-c2cccc(C)c2)c(-c2ccnc(NC(=O)c3ccccc3)c2)s1`, for which the “lowest phenotypically active concentration” value was 1 µM.

`Cc1ccc(NC(=O)c2cccc(C(C)(C)C#N)c2)cc1Nc1ccc2ncn(C)c(=O)c2c1`: the “lowest phenotypically active concentration” value is ≤ 0.3 µM.

On to `O=C(Nc1ccncc1)c1cc([N+](=O)[O-])ccc1Cl`, for which the “lowest phenotypically active concentration” value stood at 9 µM.

As to `O=C(Nc1ccc(CN2CCOCC2)cc1)c1ccc(-c2cccc(Cl)c2)o1`, the “lowest phenotypically active concentration” value turned out to be 9 µM.

In the case of `O=C(/C=C/c1ccc2ccccc2n1)c1ccncc1`, the “lowest phenotypically active concentration” value is 9 µM.

On to `CNC(=O)c1cc(Oc2ccc(NC(=O)Nc3ccc(Cl)c(C(F)(F)F)c3)c(F)c2)ccn1` [regorafenib], for which the “lowest phenotypically active concentration” value is ≤ 0.3 µM.

For the compound `CCC(C)(C)C(=O)O[C@H]1C[C@@H](C)C=C2C=C[C@H](C)[C@H](CC[C@@H]3C[C@@H](O)CC(=O)O3)[C@H]21` [Simvastatin], the “lowest phenotypically active concentration” value is 1 µM.

Consider `Nc1cc(N)c(N)cc1N` [FAK Inhibitor 14], for which the “lowest phenotypically active concentration” value stood at 3 µM.

On to `Cc1ccc(S(=O)(=O)c2ccc([N+](=O)[O-])o2)cc1`, for which the “lowest phenotypically active concentration” value stood at 3 µM.

Turning to `Fc1ccccc1Nc1nc2nonc2nc1Nc1ccccc1F`, the “lowest phenotypically active concentration” value is 9 µM.

For `CC[C@H](CO)Nc1nc(Nc2cccc(-c3ccccn3)c2)c2ncn(C(C)C)c2n1` [(R)-DRF053 dihydrochloride], the “lowest phenotypically active concentration” value was 9 µM.

As to `CN1c2ccc([N+](=O)[O-])cc2N=C(c2ccc(C(=O)O)cc2)c2cc3c(cc21)C(C)(C)CCC3(C)C`, the “lowest phenotypically active concentration” value worked out at 9 µM.

As for `COc1ccc(CCc2nc3cc(-c4c(C)noc4C)ccc3n2C[C@H](C)N2CCOCC2)cc1Cl`, the “lowest phenotypically active concentration” value stood at 9 µM.

As for `O=S(=O)(c1cccc2cnccc12)N1CCNCC1`, the “lowest phenotypically active concentration” value was determined as 3 µM.

On to `CC(C)c1c(C(=O)Nc2ccccc2)c(-c2ccccc2)c(-c2ccc(F)cc2)n1CC[C@@H](O)C[C@@H](O)CC(=O)O` [atorvastatin], for which the “lowest phenotypically active concentration” value came out at 3 µM.
